Reference: PubChem BioAssay AID504444 (National Center for Advancing Translational Sciences (NCATS), 2011)
Several values for one entry are separate records, joined by “and”; a condition that tells them apart may be missing. Identical values can stand only once. Among all 360,000 compounds or so, about 7,500 (2.1%) were called active. Where a call stands in place of a potency, no number is given. About 20% were inconclusive and are not listed. The call rests on the fitted dose curve; in most records, active means well fitted inhibition curve with a large enough effect; inconclusive means small, poorly fitted or top-dose-only effect, or effect the other way; inactive means flat fitted curve, though single readings scatter. For the sample, actives were picked, then their nearest neighbours and some compounds at random. The source holds several records for some structures; these can differ, active in one and inactive in another.

Assay: Nrf2 qHTS screen for inhibitors; further: nearly all actives have a fitted effect of over 60% in size
Conditions: A549 ARE-Fluc reporter, luciferase luminescence, 18-24 h; series mostly up to 46 µM
How it was run: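 Concentration-response testing used A549 ARE_Fluc cells at 5000 cells/well. Following an 18-24 h compound incubation, viability was read by fluorescence (Ex 405/Em 525) and luciferase output by luminescence.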
Potency means the concentration at half of the fitted maximal effect.

SMILES | Potency | activity change, negative = inhibition
Cc1ccc2nc(/C(C#N)=C\c3ccc(OC(=O)c4cccs4)cc3)[nH]c2c1 | 4.61 µM (active) | –
Cc1ccc(Cl)cc1NC(=O)c1ccccn1 | inactive | –
CCC(CO)Oc1cc(NCc2ccccc2)c2ncn(C3CCCC3)c2c1 (stereo not given) | inactive | –
Cc1ccc(C)c(S(=O)(=O)N(C)c2ccc(OC(=O)C3CCN(C(=O)c4ccc(F)cc4)CC3)cc2)c1 | inactive | –
CN(NS(=O)(=O)c1cccs1)c1ncc(C(F)(F)F)cc1Cl | inactive | –
Cc1ccc(OCCNC(=O)c2cccc(S(=O)(=O)N3CCN(Cc4ccccc4)CC3)c2)cc1 | 11.6 µM (active) | –
CCCCNC(=O)C(C)N(CCN(C)C)C(=O)CCCN1C(=O)NC(c2ccc(Cl)cc2)C(C(=O)OCc2ccccc2)=C1C (stereo not given) | inactive | –
O=C(/C=C/c1cccc(C(F)(F)F)c1)N1CCN(c2ccccn2)CC1 | 23.1 µM (active) | –
Cc1nn(-c2ccc(F)cc2)c(Cl)c1/C=C(/CCC(=O)O)c1nc2ccccc2s1 | inactive | –
COCCn1c(SCC(=O)N2CCCCCC2)nc2c(c1=O)SCC2 | inactive | –
O=C(CC1Sc2ccccc2NC1=O)NNc1ccc(Cl)c(Cl)c1 (stereo not given) | inactive | –
Cc1cc(C)n(-c2c(F)c(F)c(COC(=O)c3ccccc3)c(F)c2F)n1 | inactive | –
Oc1ccccc1-c1nc2ccc(Cl)cn2c1Nc1ccc2c(c1)OCCO2 | inactive | –
CCC(=O)Nc1nc2ccccc2n1Cc1ccccc1C | inactive | –
CCN1C(=O)/C(=C\N2CCN(c3cccc(Cl)c3)CC2)SC1=S | inactive | –
CCCn1c(=N)n(CC(O)COc2ccccc2OC)c2ccccc21 (stereo not given) | inactive | –
COc1ccc(CNCCCNCc2ccc(OC)c(OC)c2)cc1OC | inactive | –
COc1ccc(C(CNC(=O)c2cccc(S(=O)(=O)Nc3ccc(Br)cc3)c2)N(C)C)cc1 (stereo not given) | inactive | –
O=[N+]([O-])c1cccc2ncccc12 | inactive | –
Cc1ccc(-c2nnc3ccc(SCC(N)=O)nn23)cc1 | inactive | –
Cc1cccc(N2O[C@H]3C=CC2CCCC3)n1 | inactive | –
CC1=CC(C)(C)N(C(=O)CSc2nnc(-c3ccccc3)o2)c2ccc(C)cc21 | 25.9 µM (active) | –
CCc1nn(CC(=O)N2CCN(c3cc(C)ccc3C)CC2)c(=O)c2cc3occc3n12 | inactive | –
CCCNC(=O)C(CC)n1nc(CC)n2c(cc3oc(C)cc32)c1=O (stereo not given) | inactive | –
Cc1n[nH]c(C)c1S(=O)(=O)N1CCCC(C(=O)NCC2COc3ccccc3O2)C1 (stereo not given) | inactive | –

SMILES | Potency | activity change, negative = inhibition
NS(=O)(=O)c1ccc(CCNC(=O)Nc2ccc(Cl)cc2)cc1 | inactive | –
COc1ccccc1N1CCN(C(=O)CN(Cc2ccc(Cl)cc2)S(C)(=O)=O)CC1 | 23.1 µM (active) | –
COc1cccc(CNS(=O)(=O)c2ccc3c(c2)CC(C)N3C(=O)C2CCC2)c1 (stereo not given) | 11.6 µM (active) | –
C=CCC[C@@H](Cc1ccc(F)cc1)C(=O)OC[C@@H](C)NC(=O)[C@H](CC=C)CC(=O)N(CCO)Cc1ccccc1 | inactive | –
COc1ccc(CC2c3cc(OC)c(OC)cc3CC[N+]2(C)CCC(=O)OCCCCCOC(=O)CC[N+]2(C)CCc3cc(OC)c(OC)cc3C2Cc2ccc(OC)c(OC)c2)cc1OC (stereo not given) | inactive | –
Cc1ccc2oc3c(c(=O)c2c1)C(c1ccc(O)cc1)N(Cc1ccc2c(c1)OCO2)C3=O (stereo not given) | inactive | –
CN(C(=O)c1cccc(NC(=O)Cc2ccc(NC(=O)C3CCCN(C(=O)C4CC4)C3)cc2)c1)C1CC1 (stereo not given) | inactive | –
OC(COc1ccccc1)CN1CCN(c2cccc(Cl)c2)CC1 (stereo not given) | inactive | –
Cc1n[nH]c(C)c1S(=O)(=O)N1CCCC(C(=O)Nc2ccc(Br)cc2)C1 (stereo not given) | inactive and 14.6 µM (active) | –
CC(=O)OC(C)C[N+](C)(C)C (stereo not given) | 0.461 µM (active) | –
CC(C)=C1SC(N2CCN(c3cccc(C)c3)CC2)=NC1=O | 23.1 µM (active) | –
COc1ccc(C(=O)OCC(=O)N2CC(=O)Nc3ccccc32)cc1Br | inactive | –
O=C(O)CSc1nccc2ccccc12 | 16.4 µM (active) | –
O=C(O)C1CCCN(S(=O)(=O)c2cccc3cccnc23)C1 (stereo not given) | inactive | –
Cc1ccc(Nc2c(-c3ccc(N(C)C)cc3)nc3nc[nH]n23)cc1 | inactive | –
CCn1c2ccccc2c2cc(NC(=O)COC(=O)c3cc(S(=O)(=O)N4CCCCC4)ccc3Cl)ccc21 | inactive | –
COC(=O)c1ccc(CSc2nnc(NC(C)C)s2)cc1 | inactive | –
CN(C)CCCN(C(=O)c1ccc(S(=O)(=O)N2CCCCCC2)cc1)c1nc2cc3c(cc2s1)OCCO3 | inactive | –
Nn1c(SCC(=O)NC2CCCc3ccccc32)nnc1C1CC1 (stereo not given) | inactive | –
Cc1ccc(-n2ncc3c2CCCC3NC(=O)c2cnccn2)cc1C (stereo not given) | 20.6 µM (active) | –
O=C(Nc1cccc(NC(=O)c2ccc(Br)cc2)c1)c1ccccc1 | inactive | –
O=C(Nc1ccc(S(=O)(=O)N2CCC(c3nc4ccccc4s3)CC2)cc1)c1ccccc1F | inactive | –
CC(=O)Nc1ccc(Nc2c3ccccc3nc3ccccc23)cc1 | 5.8 µM (active) | –
COc1cc(/C=C/C(=O)Nc2ccc(OC)c(S(=O)(=O)N3CCOCC3)c2)ccc1OCC#N | 9.2 µM (active) | –
COc1ccc(C2Nc3cccc(OC)c3C(=O)N2Cc2ccccc2)cc1COc1ccc(NC(C)=O)cc1 (stereo not given) | inactive | –

SMILES | Potency | activity change, negative = inhibition
CC(C)(c1ccccc1)c1ccc(OCCN)cc1 | inactive | –
COc1ccc(CC(=O)Nc2nc(-c3ccc(F)c(F)c3)cs2)cc1OC | 1.84 µM (active) | –
Cc1cc2n(n1)C(c1cc(C(C)(C)C)c(O)cc1O)Nc1ccccc1-2 (stereo not given) | inactive | –
C=CCC[C@@H](Cc1ccc(F)cc1)C(=O)O[C@H](CNC(=O)[C@H](CC=C)CC(=O)N(CCO)Cc1ccccc1)c1ccccc1 | 18.4 µM (active) | –
CC(C)(C)C(=O)Nc1cccc(-c2ccc[nH]2)n1 | inactive | –
COc1ccc(S(=O)(=O)N2CCCCCC2)cc1NC(=O)Cc1ccc(OC)c(OC)c1 | inactive | –
O=C(N/N=C/c1cccc(OC(=O)c2ccc([N+](=O)[O-])cc2)c1)c1cccnc1 | inactive | –
O=C(c1ccncc1)N1CCN(S(=O)(=O)c2cc(C(F)(F)F)cc(C(F)(F)F)c2)CC1 | inactive | –
Cc1cccc(C)c1NC(=S)N1CCCCCC1 | inactive | –
CCOc1ccc(CNC(=O)C2CCCN(S(=O)(=O)N(CC)c3ccc(OCC)cc3)C2)cc1 (stereo not given) | 16.4 µM (active) | –
CC1Sc2ccc(C(=O)NCc3ccccc3Cl)cc2NC1=O (stereo not given) | inactive | –
Cc1ccc(-c2nn(CCC(=O)Nc3ccc(OC(F)(F)F)cc3)c(=O)c3ccccc23)cc1 | inactive | –
CC1CC(C)CN(c2oc(-c3ccc(OCc4ccc(Cl)cc4)cc3)nc2C#N)C1 (stereo not given) | inactive | –
O=C(CNC(=O)c1ccc(Cl)cc1Cl)OC(C(=O)Nc1cc(C(F)(F)F)ccc1Cl)c1ccccc1 (stereo not given) | inactive | –
O=C(Nc1nnc(S(=O)(=O)N2CCCc3ccccc32)s1)c1cccc(F)c1 | inactive | –
CCOC(=O)c1cccc(NS(=O)(=O)c2c(C(=O)N3CCCCCC3)c(C)n(C)c2C)c1 | inactive | –
Cc1ccc(CCNC(=O)c2nnc(Cc3cccc(F)c3)o2)cc1 | inactive | –
Cc1ccc(C)n1-c1nnc(N2CCC(C(=O)NCc3ccc(F)cc3)CC2)s1 | inactive | –
CC(=O)Nc1ccc(C(=O)CSc2nc3ccc(C)cc3[nH]2)cc1 | inactive | –
CCOc1ccccc1NC(=O)c1ccc2c(c1)CCN2S(=O)(=O)c1ccc(C)cc1 | inactive | –
Cc1ccc(CN2CCC(CNC(=O)c3cnn(-c4ccc(C)cc4)c3C3CCN(C(=O)OC(C)(C)C)CC3)CC2)cc1 | inactive | –
O=C1[C@@H](c2ccccc2)[C@@H](c2ccccc2)N1c1cccnc1 | inactive | –
Cc1cccc(NC(=O)CN(c2ccc(C(C)C)cc2)S(=O)(=O)c2c(C)nn(C)c2C)c1C | inactive | –
CC1CCCCN1S(=O)(=O)c1ccc(S(=O)(=O)N(CC(=O)Nc2ccccc2)Cc2cccs2)cc1 (stereo not given) | inactive | –
CC(=O)c1ccc(NC(=O)c2nc3nc(C)cc(C(F)F)n3n2)cc1 | inactive | –

SMILES | Potency | activity change, negative = inhibition
Cc1ccc(NC(=O)C2CC2)cc1S(=O)(=O)N1CCOCC1 | inactive | –
CCN(CC)S(=O)(=O)c1ccc(N(C)CCc2ccc(OC)c(OC)c2)nc1 | inactive | –
COc1ccc(S(=O)(=O)N(C)C[C@@H]2Oc3ccc(NC(=O)Nc4c(C)noc4C)cc3C(=O)N([C@H](C)CO)C[C@@H]2C)cc1 | inactive | –
COc1ccc(-n2c(C)cc(C(=O)CSc3nnc(-c4cccs4)o3)c2C)cc1 | 18.4 µM (active) | –
Cc1ccc(S(=O)(=O)N2CCN(C(=O)Cn3c(=O)cnc4ccccc43)CC2)c(C)c1 | inactive | –
Cc1nn(Cc2ccc(F)cc2)c(C)c1NC(=O)c1cc(CC(C)C)on1 | 20.6 µM (active) | –
COc1cc(OC)cc(-c2c(-c3cccs3)c3cc(-c4ccc(OC)nc4)ccc3n2C)c1 | inactive | –
O=C1/C(=C\c2ccc(O)cc2)CCC1CNc1ccc(Cl)cc1 (stereo not given) | inactive | –
COc1ccc(N2CCN(C(=O)CSCc3nc(-c4ccccc4Cl)oc3C)CC2)cc1 | 1.84 µM (active) | –
CCOC(=O)c1ccc(NC(=S)N2CCN(c3ccccn3)CC2)cc1 | inactive | –
CCOC(=O)c1cc(=O)c2ccc(OCc3ccccc3)cc2o1 | inactive | –
O=C(CN1CCN(c2ccccn2)CC1)Nc1ccc(Br)cc1 | inactive | –
COC[C@@H]1NS(=O)(=O)c2ccc(Br)cc2O[C@H]1c1ccccc1 | inactive | –
CCC(=O)Nc1ccccc1-c1nc2ccccc2n(CC(=O)Nc2ccc(C)c(C)c2)c1=O | inactive | –
CCOC(=O)c1ccc(NC(=O)C2CC(=O)N(c3ccc(C(C)C)cc3)C2)cc1 (stereo not given) | inactive | –
COc1ccccc1Nc1c2c(nc3ccc(NC(=O)/C=C/c4cc(OC)c(OC)c(OC)c4)cc13)CCCC2 | – | 4.54% [at 9.27 µM] (inactive)
CC(=O)NCCNC(=O)c1cc(-c2cccc3ccccc23)nc2ccccc12 | inactive | –
CC[C@]12c3[nH]c4cc(CCC(=O)N(C)C)ccc4c3CCN1C(=O)[C@@H](CC(=O)NCCCn1ccnc1)C[C@@H]2C(=O)N1CCN(C(=O)C2CC2)CC1 | inactive | –
c1ccc(Cn2nnc3c(N4CCCCC4)ncnc32)cc1 | inactive | –
N#CCSc1nc2c(c(=O)n1Cc1ccccc1)C1(CCCC1)Cc1ccccc1-2 | inactive | –
Cc1ccc(C(=O)Oc2coc(CSc3nnc(NC(=O)c4cccs4)s3)cc2=O)cc1C | 14.6 µM (active) | –
CC(C)(C)c1ccc(S(=O)(=O)Nc2ccc(O)c(Sc3nc4ccccc4s3)c2)cc1 | inactive | –
COc1cc(C)cc(CN2CCC(Cc3ccccc3)CC2)c1O | inactive | –
COc1ccc(C(=O)NC(=S)NNC(=O)CCc2ccccc2)cc1 | 7.31 µM (active) | –
COCC(=O)N(C)[C@H]1C[C@H]2c3cc(Oc4ccccc4C)ccc3CCN2C(=O)[C@H]1[C@H](C)O | inactive | –
